# Measured values taken from PubChem BioAssay (EPA / NIEHS).
# Records with an inconclusive call do not appear. Calls of active or inactive are those of the source. Rule for the calls, unless noted: active = hit-call score of the fitted dose curve at least 0.9, where 1 is the maximum; inconclusive = response in the unintended direction; inactive = score below 0.9.
# Legend:
# [1] = ATG_CRE_CIS: Attagene CIS-FACTORIAL HepG2 Assay for human cAMP Responsive Element (CRE) binding protein 3 (AID 2282926; active = hit-call score of the fitted dose curve at least 0.9, where 1 is the maximum; inactive = score below 0.9); conditions: HepG2 CRE cis-reporter, Attagene multiplexed mRNA; actives raise or lower the signal
# Summary of the method: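 HepG2 cells transiently transfected with cis-element-driven multiple reporter transcription units; CRE reporter mRNA measured 24 h after dosing by RT-PCR, 6-FAM labelling, HpaI digestion and capillary electrophoresis. Bidirectional fit versus DMSO baseline.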
# [2] = ATG_DR4_LXR_CIS: Attagene CIS-FACTORIAL HepG2 Assay for human Liver X Receptor (LXR), DR4 submotif (AID 2282929; active = hit-call score of the fitted dose curve at least 0.9, where 1 is the maximum; inactive = score below 0.9); conditions: HepG2 Attagene DR4 cis-reporter, mRNA transcription; actives raise or lower the signal
# Summary of the method: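 The endpoint is DR4-element-driven reporter transcripts after 24 h chemical exposure of transfected HepG2 cells. These were measured via RT-PCR and capillary electrophoresis, and gain or loss of signal was fitted relative to DMSO controls.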
# [3] = ATG_AP_1_CIS: Attagene CIS-FACTORIAL HepG2 Assay for human Activator Protein 1 (AP-1) (AID 2282931; active = hit-call score of the fitted dose curve at least 0.9, where 1 is the maximum; inactive = score below 0.9); conditions: HepG2 Attagene cis-factorial AP-1 reporter mRNA; actives raise or lower the signal
# Summary of the method: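 Readout is reporter transcript level from endogenous transcription factor activity, quantified by RT-PCR with fluorescent primer extension and capillary electrophoresis. Transiently transfected HepG2 cells, 24 h exposure. Curves fitted both directions versus DMSO.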
# [4] = ATG_AP_2_CIS: Attagene CIS-FACTORIAL HepG2 Assay for human Activator Protein 2 (AP-2) (AID 2282932; active = hit-call score of the fitted dose curve at least 0.9, where 1 is the maximum; inactive = score below 0.9); conditions: HepG2 AP-2 cis-reporter, Attagene transcription factor profiling; actives raise or lower the signal
# Summary of the method: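 Step one: transient transfection of HepG2 with reporter transcription units. Step two: 24 h chemical exposure. Step three: RNA extraction, RT-PCR, labelled fragment analysis by capillary electrophoresis; DMSO serves as baseline.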
# [5] = target: Transcription factor E2F1 (Homo sapiens) (UniProt Q01094); assay: ATG_E2F_CIS: Attagene CIS-FACTORIAL HepG2 Assay for human E2F Transcription Factor 1 (AID 2282935; active = hit-call score of the fitted dose curve at least 0.9, where 1 is the maximum; inactive = score below 0.9); conditions: HepG2 Attagene cis-reporter, E2F reporter RNA transcripts; actives raise or lower the signal
# Summary of the method: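 Total RNA from 24 h-treated, reporter-transfected HepG2 cells undergoes DNase I treatment, oligo(dT) reverse transcription, PCR and 6-FAM primer extension before capillary electrophoresis.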
# [6] = ATG_M_61_CIS: Attagene CIS-FACTORIAL HepG2 Assay for M61 Transcription Factor (Internal Marker) (AID 2282937; active = hit-call score of the fitted dose curve at least 0.9, where 1 is the maximum; inactive = score below 0.9); conditions: HepG2 Attagene CIS-FACTORIAL M61 internal marker reporter; actives raise or lower the signal
# Summary of the method: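 Readout is reporter mRNA by RT-PCR, fluorescent primer extension and capillary electrophoresis, with gain or loss fitted relative to DMSO. Transfected HepG2 cells carrying endogenous-TF-driven cis reporters were exposed to chemicals for 24 hours.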
# [7] = ATG_EGR_CIS: Attagene CIS-FACTORIAL HepG2 Assay for human Early Growth Response 1 (EGR1) (AID 2282938; active = hit-call score of the fitted dose curve at least 0.9, where 1 is the maximum; inactive = score below 0.9); conditions: HepG2 Attagene CIS-FACTORIAL EGR reporter mRNA; actives raise or lower the signal
# Summary of the method: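 After 24 h compound exposure, RNA from reporter-transfected HepG2 cells was reverse-transcribed, PCR-amplified, fluorescently labelled and resolved by capillary electrophoresis. EGR1 reporter transcript changes, up or down, were fitted against DMSO, reflecting endogenous transcription-factor activity.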
# [8] = ATG_M_19_CIS: Attagene CIS-FACTORIAL HepG2 Assay for M19 Transcription Factor (Internal Marker) (AID 2282939; active = hit-call score of the fitted dose curve at least 0.9, where 1 is the maximum; inactive = score below 0.9); conditions: HepG2 Attagene CIS-FACTORIAL M19 internal marker reporter; actives raise or lower the signal
# Summary of the method: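 Background-control endpoint from a multiplexed HepG2 reporter panel. Cells carrying cis-regulated reporter constructs are treated 24 h, then reporter transcripts are amplified, fluorescently labelled and sized by capillary electrophoresis. DMSO defines baseline.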
# [9] = ATG_Ets_CIS: Attagene CIS-FACTORIAL HepG2 Assay for human Erythroblast Transformation Specific (ETS) (AID 2282941; active = hit-call score of the fitted dose curve at least 0.9, where 1 is the maximum; inactive = score below 0.9); conditions: HepG2 ETS cis-reporter transcription, actives raise or lower the signal
# Summary of the method: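 HepG2 cells transiently transfected with cis-promoter reporter transcription units were dosed for 24 h; reporter mRNA was measured by RT-PCR, 6-FAM primer extension, HpaI digestion and capillary electrophoresis, with bidirectional fitting against DMSO baseline.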
# [10] = target: Hepatocyte nuclear factor 3-beta (Homo sapiens) (UniProt Q9Y261); assay: ATG_FoxA2_CIS: Attagene CIS-FACTORIAL HepG2 Assay for human Forkhead box A2 (FOXA2) (AID 2282942; active = hit-call score of the fitted dose curve at least 0.9, where 1 is the maximum; inactive = score below 0.9); conditions: HepG2 cis-reporter transcription factor activity, 24 h; actives raise or lower the signal
# Summary of the method: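 Endogenous transcription factor activity is captured via cis-element-driven reporter transcripts in transfected HepG2. Total RNA taken at 24 h post-dosing; labelled RT-PCR products resolved by capillary electrophoresis. Gain or loss fitted versus DMSO.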
# [11] = ATG_GATA_CIS: Attagene CIS-FACTORIAL HepG2 Assay for human GATA Binding Protein (AID 2282944; active = hit-call score of the fitted dose curve at least 0.9, where 1 is the maximum; inactive = score below 0.9); conditions: HepG2 GATA cis-element reporter, Attagene multiplex mRNA; actives raise or lower the signal
# Summary of the method: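 Endogenous transcription factor activity was captured through cis-promoter-driven reporters in transfected HepG2 cells. After 24 h exposure, reporter transcripts were quantified by RT-PCR with fluorescent capillary electrophoresis, and responses fitted both directions against DMSO.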
# [12] = ATG_GLI_CIS: Attagene CIS-FACTORIAL HepG2 Assay for human Zinc Finger Protein GLI1 (AID 2282945; active = hit-call score of the fitted dose curve at least 0.9, where 1 is the maximum; inactive = score below 0.9); conditions: HepG2, Attagene cis-factorial reporter mRNA, GLI element; actives raise or lower the signal
# Summary of the method: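 Bidirectional curve fits relative to DMSO, using reporter mRNA levels from RT-PCR plus capillary electrophoresis. Cells were HepG2 transiently carrying cis-regulated reporter constructs, harvested 24 h after dosing.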
# [13] = ATG_ISRE_CIS: Attagene CIS-FACTORIAL HepG2 Assay for human Interferon Regulatory Factor 1 (IRF1) binding to an Interferon-Stimulated Response Element (ISRE) (AID 2282948; active = hit-call score of the fitted dose curve at least 0.9, where 1 is the maximum; inactive = score below 0.9); conditions: HepG2 ISRE cis-reporter (Attagene), mRNA transcription readout; actives raise or lower the signal
# Summary of the method: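 HepG2 cells transiently transfected with multiplexed cis-promoter reporter units; after 24 h compound exposure, reporter mRNA quantified by RT-PCR, FAM labelling, HpaI digestion and capillary electrophoresis. Bidirectional fit versus DMSO baseline.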
# [14] = ATG_M_32_CIS: Attagene CIS-FACTORIAL HepG2 Assay for M32 Transcription Factor (Internal Marker) (AID 2282949; active = hit-call score of the fitted dose curve at least 0.9, where 1 is the maximum; inactive = score below 0.9;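 note: background control marker of the multiplexed CIS panel rather than a real target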); conditions: HepG2 Attagene cis-factorial M32 reporter, mRNA; actives raise or lower the signal
# Summary of the method: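 Internal background marker read-out: RT-PCR/capillary electrophoresis fluorescence of reporter transcripts from transiently transfected HepG2 cells after 24 h chemical exposure. Activity fitted bidirectionally relative to DMSO negative control.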
# [15] = ATG_M_06_CIS: Attagene CIS-FACTORIAL HepG2 Assay for M06 Transcription Factor (Internal Marker) (AID 2282950; active = hit-call score of the fitted dose curve at least 0.9, where 1 is the maximum; inactive = score below 0.9); conditions: HepG2 Attagene CIS-FACTORIAL M06 internal marker reporter; actives raise or lower the signal
# Summary of the method: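 Steps: transfect HepG2 with multiplexed cis-element reporter constructs; dose chemical 24 h; extract RNA with DNase treatment; reverse-transcribe, PCR-amplify, 6-FAM label, HpaI digest; separate fragments by capillary electrophoresis. Activity fitted both directions versus DMSO.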
# [16] = ATG_MRE_CIS: Attagene CIS-FACTORIAL HepG2 Assay for human Metal Responsive Element (MRE) (AID 2282954; active = hit-call score of the fitted dose curve at least 0.9, where 1 is the maximum; inactive = score below 0.9); conditions: HepG2 MRE cis-reporter transcription, Attagene multiplex; actives raise or lower the signal
# Summary of the method: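 After a 24 h chemical exposure, transiently transfected HepG2 cells yield RNA whose reporter sequences are amplified, FAM-labelled and sized by capillary electrophoresis. Curves are fitted bidirectionally relative to DMSO.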
# [17] = target: Paired box protein Pax-6 (Homo sapiens) (UniProt P26367); assay: ATG_Pax6_CIS: Attagene CIS-FACTORIAL HepG2 Assay for human Paired Box 6 (PAX6) (AID 2282956; active = hit-call score of the fitted dose curve at least 0.9, where 1 is the maximum; inactive = score below 0.9); conditions: HepG2 CIS-FACTORIAL PAX6 reporter transcription, RNA readout; actives raise or lower the signal
# Summary of the method: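 HepG2 cells transiently transfected with multiplexed cis-promoter reporter units (endogenous TF activity) were dosed for 24 h. Reporter mRNA was quantified by RT-PCR, 6-FAM labeling, HpaI digestion and capillary electrophoresis; bidirectional fitting versus DMSO baseline.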
# [18] = ATG_PXRE_CIS: Attagene CIS-FACTORIAL HepG2 Assay for human Pregnane X Receptor Element (PXRE) (AID 2282957; active = hit-call score of the fitted dose curve at least 0.9, where 1 is the maximum; inactive = score below 0.9); conditions: HepG2 Attagene CIS-FACTORIAL PXRE reporter, mRNA; actives raise or lower the signal
# Summary of the method: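 HepG2 cells transiently transfected with cis-element-driven multiplexed reporter units; after 24 h chemical exposure, reporter mRNA measured by RT-PCR, 6-FAM labelling, HpaI digestion and capillary electrophoresis. Bidirectional fitting relative to DMSO.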
# [19] = target: Transcription factor Sp1 (Homo sapiens) (UniProt P08047); assay: ATG_Sp1_CIS: Attagene CIS-FACTORIAL HepG2 Assay for human Specificity Protein 1 (Sp1) (AID 2282961; active = hit-call score of the fitted dose curve at least 0.9, where 1 is the maximum; inactive = score below 0.9); conditions: HepG2 Sp1 cis-reporter transcription, actives raise or lower the signal
# Summary of the method: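 Read-out is reporter transcript level, measured by RT-PCR and fluorescent capillary electrophoresis after 24 h chemical treatment. System: transiently transfected HepG2 cells reporting endogenous transcription factor activity; gain or loss fitted against DMSO baseline.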
# [20] = target: Androgen receptor (Homo sapiens) (UniProt P10275); assay: ATG_AR_TRANS: Attagene TRANS-FACTORIAL HepG2 Assay for human Androgen Receptor (AR) (AID 2282973); conditions: HepG2 Attagene TRANS-FACTORIAL AR reporter transcription
# Summary of the method: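 HepG2 cells transiently transfected with AR-Gal4 chimera and GAL4-UAS reporter units; chemical exposure 24 h. Reporter mRNA quantified by RT-PCR with fluorescent labelling and capillary electrophoresis; gain-of-signal fitted against DMSO.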
# Androgen receptor (Homo sapiens), sequence (P10275 whole entry, looked up, the tested form may be a part): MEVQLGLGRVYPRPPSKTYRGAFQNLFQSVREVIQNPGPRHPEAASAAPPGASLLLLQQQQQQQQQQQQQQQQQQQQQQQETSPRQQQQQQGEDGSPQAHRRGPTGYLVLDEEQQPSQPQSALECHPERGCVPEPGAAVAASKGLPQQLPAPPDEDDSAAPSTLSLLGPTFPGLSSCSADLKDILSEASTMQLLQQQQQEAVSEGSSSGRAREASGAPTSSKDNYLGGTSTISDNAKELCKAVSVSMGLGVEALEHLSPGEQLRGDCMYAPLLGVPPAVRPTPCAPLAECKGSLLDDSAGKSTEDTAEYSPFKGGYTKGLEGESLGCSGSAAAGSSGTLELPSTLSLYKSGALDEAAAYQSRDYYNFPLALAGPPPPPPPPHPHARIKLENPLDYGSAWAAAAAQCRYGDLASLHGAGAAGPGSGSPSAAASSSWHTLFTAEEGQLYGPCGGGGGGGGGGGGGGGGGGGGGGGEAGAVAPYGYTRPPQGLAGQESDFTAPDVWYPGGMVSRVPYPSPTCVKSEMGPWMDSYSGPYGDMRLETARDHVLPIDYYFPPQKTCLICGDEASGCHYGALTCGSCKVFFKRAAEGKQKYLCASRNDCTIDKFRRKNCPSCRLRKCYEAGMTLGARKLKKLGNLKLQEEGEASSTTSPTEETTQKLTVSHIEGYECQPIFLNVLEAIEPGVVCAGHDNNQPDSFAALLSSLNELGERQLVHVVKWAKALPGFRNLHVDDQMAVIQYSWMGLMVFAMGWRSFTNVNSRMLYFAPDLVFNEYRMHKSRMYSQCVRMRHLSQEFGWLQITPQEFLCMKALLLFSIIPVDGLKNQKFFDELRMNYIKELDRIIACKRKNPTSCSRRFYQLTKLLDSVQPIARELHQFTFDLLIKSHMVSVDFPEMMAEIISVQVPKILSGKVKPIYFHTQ
# Transcription factor Sp1 (Homo sapiens), sequence (P08047 whole entry, looked up): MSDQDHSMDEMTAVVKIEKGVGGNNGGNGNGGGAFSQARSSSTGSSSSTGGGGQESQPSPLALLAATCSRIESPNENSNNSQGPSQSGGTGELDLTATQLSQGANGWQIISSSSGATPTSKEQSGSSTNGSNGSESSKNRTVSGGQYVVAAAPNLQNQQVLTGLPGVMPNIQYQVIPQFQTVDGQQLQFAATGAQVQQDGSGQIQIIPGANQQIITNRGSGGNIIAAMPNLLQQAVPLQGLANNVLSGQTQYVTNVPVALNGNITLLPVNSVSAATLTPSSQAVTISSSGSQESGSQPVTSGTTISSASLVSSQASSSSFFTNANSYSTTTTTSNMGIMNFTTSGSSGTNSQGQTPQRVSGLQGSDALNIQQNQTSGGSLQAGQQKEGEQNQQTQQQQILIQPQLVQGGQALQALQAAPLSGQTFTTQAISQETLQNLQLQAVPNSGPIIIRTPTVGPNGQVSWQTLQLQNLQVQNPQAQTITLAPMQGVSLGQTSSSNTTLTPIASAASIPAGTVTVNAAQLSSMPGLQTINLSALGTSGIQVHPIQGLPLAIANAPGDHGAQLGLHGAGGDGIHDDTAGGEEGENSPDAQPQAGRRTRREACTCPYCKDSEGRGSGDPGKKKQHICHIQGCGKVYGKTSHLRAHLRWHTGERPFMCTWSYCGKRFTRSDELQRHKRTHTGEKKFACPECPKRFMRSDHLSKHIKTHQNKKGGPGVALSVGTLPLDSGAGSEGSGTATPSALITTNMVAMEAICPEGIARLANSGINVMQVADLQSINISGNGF
# Hepatocyte nuclear factor 3-beta (Homo sapiens), sequence (Q9Y261 whole entry, looked up): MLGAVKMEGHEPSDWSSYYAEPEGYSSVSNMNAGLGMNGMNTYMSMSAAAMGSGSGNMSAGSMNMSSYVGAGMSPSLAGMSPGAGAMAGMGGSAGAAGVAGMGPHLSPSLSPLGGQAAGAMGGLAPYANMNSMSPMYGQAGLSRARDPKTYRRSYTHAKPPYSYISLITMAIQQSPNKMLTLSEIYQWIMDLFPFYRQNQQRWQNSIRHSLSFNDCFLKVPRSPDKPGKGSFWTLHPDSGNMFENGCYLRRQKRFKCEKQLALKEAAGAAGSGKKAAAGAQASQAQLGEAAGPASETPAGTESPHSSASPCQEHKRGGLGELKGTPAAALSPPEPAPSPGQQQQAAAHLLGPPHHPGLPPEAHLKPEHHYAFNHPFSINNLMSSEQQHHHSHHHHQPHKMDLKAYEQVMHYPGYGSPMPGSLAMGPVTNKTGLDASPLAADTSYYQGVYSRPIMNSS
# Paired box protein Pax-6 (Homo sapiens), sequence (P26367 whole entry, looked up): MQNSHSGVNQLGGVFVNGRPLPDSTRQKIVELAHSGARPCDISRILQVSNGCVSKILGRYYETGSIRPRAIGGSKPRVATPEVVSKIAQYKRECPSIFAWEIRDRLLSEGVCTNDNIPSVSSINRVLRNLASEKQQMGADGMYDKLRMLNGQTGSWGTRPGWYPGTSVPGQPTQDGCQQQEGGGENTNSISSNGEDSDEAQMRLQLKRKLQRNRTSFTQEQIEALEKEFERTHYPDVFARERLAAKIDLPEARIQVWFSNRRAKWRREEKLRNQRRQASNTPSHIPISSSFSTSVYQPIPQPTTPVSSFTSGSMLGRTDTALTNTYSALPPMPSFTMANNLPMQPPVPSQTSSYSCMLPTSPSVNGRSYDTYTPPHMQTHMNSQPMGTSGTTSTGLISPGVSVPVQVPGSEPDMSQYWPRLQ
# Transcription factor E2F1 (Homo sapiens), sequence (Q01094 whole entry, looked up): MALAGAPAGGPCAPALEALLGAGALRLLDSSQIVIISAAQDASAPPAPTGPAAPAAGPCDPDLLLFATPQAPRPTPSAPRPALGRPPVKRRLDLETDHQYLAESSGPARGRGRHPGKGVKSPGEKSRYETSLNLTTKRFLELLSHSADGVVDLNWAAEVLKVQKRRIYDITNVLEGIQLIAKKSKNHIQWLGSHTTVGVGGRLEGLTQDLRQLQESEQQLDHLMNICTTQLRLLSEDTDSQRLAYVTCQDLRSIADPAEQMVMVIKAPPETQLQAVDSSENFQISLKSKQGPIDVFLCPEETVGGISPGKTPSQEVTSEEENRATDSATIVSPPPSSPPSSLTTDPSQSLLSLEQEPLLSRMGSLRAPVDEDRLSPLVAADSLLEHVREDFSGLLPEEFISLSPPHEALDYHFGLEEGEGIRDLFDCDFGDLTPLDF
structure (smiles),measurement,setting,value
CN1C[C@H](C(=O)N[C@]2(C)O[C@@]3(O)[C@@H]4CCCN4C(=O)[C@H](Cc4ccccc4)N3C2=O)C=C2c3cccc4[nH]cc(c34)C[C@H]21,outcome,[1],inactive
same,outcome,[2],inactive
same,AC50,[3],23.1 µM (active)
same,outcome,[4],inactive
same,outcome,[5],inactive
same,outcome,[6],inactive
same,outcome,[7],inactive
same,outcome,[8],inactive
same,outcome,[9],inactive
same,outcome,[10],inactive
same,outcome,[11],inactive
same,outcome,[12],inactive
same,outcome,[13],inactive
same,outcome,[14],inactive
same,outcome,[15],inactive
same,outcome,[16],inactive
same,outcome,[17],inactive
same,AC50,[18],0.445 µM (active)
same,outcome,[19],inactive
CC(=O)Nc1ccc(S(N)(=O)=O)cc1,outcome,[20],inactive
CCCCC(CC)COC(=O)/C=C/c1ccc(OC)cc1 (stereo unspecified),outcome,[20],inactive
COC(=O)c1cccnc1,outcome,[20],inactive
Nc1cc([N+](=O)[O-])ccc1Cl,outcome,[20],inactive
CC(CO)c1ccccc1 (stereo unspecified),outcome,[20],inactive
CCCCC[Si](OCC)(OCC)OCC,outcome,[20],inactive
Cc1ccc(N(C)C)cc1,outcome,[20],inactive
CCCC(=O)c1cc(O)c(O)cc1O,outcome,[20],inactive
CCN=c1cc2oc3cc(NCC)c(C)cc3c(-c3ccccc3C(=O)OCC)c-2cc1C,outcome,[20],inactive
COCCOCCOCCOCCOC,outcome,[20],inactive
O=C1CC2CC1C1CCCC21 (stereo unspecified),outcome,[20],inactive
Oc1ccc(-c2ccccc2)c(Cl)c1,outcome,[20],inactive
O=c1cc(-c2ccccc2)oc2ccc3ccccc3c12,outcome,[20],inactive
CCCc1ccc(OC)cc1,outcome,[20],inactive
N#Cc1ccc(C(c2ccc(C#N)cc2)n2cncn2)cc1,outcome,[20],inactive
O=C(O)c1ccccc1C(=O)OCc1ccccc1,outcome,[20],inactive
Cc1c(C(=O)c2c[nH]n(C)c2=O)ccc(S(C)(=O)=O)c1C1=NOCC1,outcome,[20],inactive
CC(C)c1ccc2c(c1)CC[C@H]1[C@](C)(CN)CCC[C@]21C,outcome,[20],inactive
CC(CC=O)CCCC(C)(C)O (stereo unspecified),outcome,[20],inactive
CCCCCCCCCCCCCCCCCC[N+](C)(C)C,AC50,[20],14.5 µM (active)
O=C(C=C(O)C(F)(F)F)C(F)(F)F,outcome,[20],inactive
C=C(C)C(=O)OCC(F)(F)C(F)(F)C(F)(F)C(F)F,outcome,[20],inactive
CC(C=O)Cc1ccc(C(C)(C)C)cc1 (stereo unspecified),outcome,[20],inactive
O=S(=O)(O)c1cc(S(=O)(=O)O)c2ccc3c(S(=O)(=O)O)cc(S(=O)(=O)O)c4ccc1c2c43,outcome,[20],inactive
C=CCOC(=O)/C=C\C(=O)OCC=C,outcome,[20],inactive
NC(C(F)(F)F)C(F)(F)F,outcome,[20],inactive
O=C(O)C[C@H](O)C[C@H](O)/C=C/c1c(C2CC2)nc2ccccc2c1-c1ccc(F)cc1,outcome,[20],inactive
CC1=CCC2C(C1)C2(C)C (stereo unspecified),outcome,[20],inactive
C=COCCCC,outcome,[20],inactive
C=CC(=C)CCCC(C)(C)OC(C)=O,outcome,[20],inactive
Cc1cc(=O)n(-c2ccccc2)n1C,outcome,[20],inactive
CCCCCCCCCCCCCC(=O)OCC(O)CO (stereo unspecified),outcome,[20],inactive
